Assay outcomes from PubChem BioAssay.
Hits are enriched below; roughly 3.5% of the tested compounds scored in any of these assays.
TEAD-YAP inh: TEAD-YAP interaction inhibition; HEK-TIYL cells, TEAD-Gal4/YAP UAS-luciferase luminescence; inhibition, % at 9.12 µM; actives 1.4% (n = 640,000); in the data active means inhibition above about 32%;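 further: 0% = median of test compound wells and 100% = reference inhibitor wells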
FBW7 activator: human FBW7 E3 ligase activation, primary screen; AlphaScreen FBW7–phospho-cyclin E peptide binding, activator screen; normalized activity (activation), % at 26.1 µM; AID 1259310; actives 0.13% (n = 650,000); in the data active means normalized activity above about 1.9%;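 further: purified mutant Fbw7 with reduced substrate affinity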
Target sequence (Q969H0 whole entry, looked up): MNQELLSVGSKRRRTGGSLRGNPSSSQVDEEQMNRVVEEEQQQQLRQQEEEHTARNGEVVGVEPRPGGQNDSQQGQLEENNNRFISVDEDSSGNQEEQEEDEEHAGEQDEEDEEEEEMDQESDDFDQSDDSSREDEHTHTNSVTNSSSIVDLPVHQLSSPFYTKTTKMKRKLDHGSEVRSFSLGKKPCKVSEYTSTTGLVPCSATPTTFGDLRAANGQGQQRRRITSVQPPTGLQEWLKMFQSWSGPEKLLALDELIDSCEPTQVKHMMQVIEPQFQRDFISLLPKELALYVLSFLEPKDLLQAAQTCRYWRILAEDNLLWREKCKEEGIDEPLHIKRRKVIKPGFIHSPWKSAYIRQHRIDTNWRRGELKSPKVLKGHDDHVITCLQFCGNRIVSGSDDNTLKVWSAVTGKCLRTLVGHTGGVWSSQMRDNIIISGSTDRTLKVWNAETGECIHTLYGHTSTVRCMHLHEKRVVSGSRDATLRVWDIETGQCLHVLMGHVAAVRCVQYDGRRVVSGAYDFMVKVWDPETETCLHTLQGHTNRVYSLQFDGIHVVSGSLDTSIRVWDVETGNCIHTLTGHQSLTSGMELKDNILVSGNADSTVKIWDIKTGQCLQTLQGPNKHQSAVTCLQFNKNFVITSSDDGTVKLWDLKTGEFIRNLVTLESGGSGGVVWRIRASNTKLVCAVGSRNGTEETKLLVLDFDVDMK
MITF inh: blocks human microphthalmia-associated transcription factor; AlphaScreen MITF homodimerization, bead proximity signal; inhibition, % at 2.6 µM; actives 0.91% (n = 650,000); in the data active means inhibition above about 50%;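 further: 0% = vehicle wells with protein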
GPR151 activ: human GPR151 activation | Q8TDV0 | PathHunter beta-arrestin GPR151 cells, luminescence | activation, % at 11.2 µM | actives 1% (n = 650,000); in the data active means activation above about 4.9%;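 further: 0% = median of compound wells and 100% = cells with positive control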
* hit, by the source's call.

SMILES	TEAD-YAP inh	FBW7 activator	MITF inh	GPR151 activ
CCOc1ccc(CN2CCOc3ccc(CN4CCN(C(C)=O)CC4)cc3C2)cc1	37.5*	0.0	-4.1	0.8
CC(=O)Nc1ccc(S(=O)(=O)Nc2c(C)nn(C)c2C)cc1	7.1	0.7	14.6	-1.1
CCN1CCN(C2CCN(Cc3ccccc3[N+](=O)[O-])CC2)CC1	-14.8	0.3	8.7	0.9
CCOC(=O)C1=CN(C)C=C(C(=O)OCC)C1c1cc(OC)c(O)c(OC)c1	-10.3	0.0	14.5	-1.1
CCN1CCN(Cc2ccc(NC(=O)Nc3cc(F)ccc3F)cc2)CC1	40.0*	-0.2	0.0	-0.6
Cc1cc(C)c(-c2csc(NC(=O)c3cccc4ccccc34)n2)c(C)c1	22.8	-0.1	3.4	-0.1
CC1=CC(C)(C)N=C(Nc2nc(C)c3cc(C)cc(C)c3n2)N1	59.3*	0.0	-7.6	0.1
COc1cccc(N2CCN(C(=O)c3ccc(CS(=O)c4ccc(C)cc4)o3)CC2)c1 (configuration not stated)	63.1*	-0.1	-5.5	0.1
O=C(CSc1nnc2sc3ccccc3n12)c1ccc(F)cc1	-38.5	2.1*	-4.0	-1.0
Cc1ccc(S(=O)(=O)N(CC(=O)NCCO)Cc2ccc(Br)cc2)cc1	2.5	0.0	4.5	1.5
CCOCCCNc1c(-c2ccccc2)nc2ccc(Br)cn12	-39.3	0.1	-2.6	1.4
CCOC(=O)c1sc(N)c(C#N)c1CSc1nnc(-c2ccc(OC)c(OC)c2)o1	43.5*	-0.2	-2.3	-0.7
CCCOC(=O)C1=C(C)N(C)C(=O)NC1c1ccccc1Cl (configuration not stated)	-0.4	-0.1	-5.7	0.9
Cc1cccc(NC(=O)CCc2csc(NC(=O)c3ccc(F)cc3)n2)c1C	40.0*	0.1	2.9	1.6
O=C(CCl)NCCOc1ccccc1	35.6*	-0.1	-8.8	-0.2
CCc1c(C)nc(SCC(=O)NNC(=O)C2CCCCC2)[nH]c1=O	3.3	0.1	-6.9	0.8
Cc1ccc(S(=O)(=O)Nc2ccccc2C(=O)Nc2nc(-c3ccccc3)cs2)cc1	33.8*	0.0	-6.3	1.2
Cc1cccc2sc(N(CCN3CCOCC3)C(=O)C3=COCCO3)nc12	-22.0	0.0	-21.9	1.4
COc1ccc(-n2nc(C(=O)NCC(=O)NCC3COc4ccccc4O3)c3ccccc3c2=O)cc1OC (configuration not stated)	36.4*	0.2	-1.7	0.1
COc1ccc(Nc2ncnc3sc4c(c23)CCC4)cc1O	37.0*	-0.1	5.4	-1.1
CCOC(=O)N1CCc2c(sc(NC(=O)/C=C/c3ccccc3)c2C(N)=O)C1	39.6*	0.2	6.7	-1.7
COc1ccccc1-c1cnc2ccc(NCc3cc(OC)c(OC)c(OC)c3)nn12	58.8*	0.0	12.3	-0.7
COc1ccccc1C(=O)NNc1nc2c(C)cccc2s1	33.0*	-0.2	0.5	0.8
COc1cc(NS(=O)(=O)c2ccc3c(c2)Cc2ccccc2-3)cc(OC)c1OC	41.7*	-0.1	9.1	4.9
CCOC(=O)C1CN(c2ccc([N+](=O)[O-])cc2[N+](=O)[O-])C1	55.3*	-0.2	-10.3	0.6
SMILES	TEAD-YAP inh	FBW7 activator	MITF inh	GPR151 activ
CC1=NN(c2ccccc2)C(=O)/C1=C/c1ccc(Cl)cc1	-1.5	-0.1	4.3	1.8
O=C(CSc1nnc(-c2cccnc2)o1)c1ccc2ccccc2c1	-2.2	0.0	0.4	-0.3
Cc1cc(OCC(=O)Nc2ccc(C(=O)OC3CCCCC3)cc2)ccc1Cl	83.8*	0.1	17.8	1.9
COc1ccc(CCNc2nc(Nc3cnccn3)nc3c2ncn3C(C)C)cc1	36.2*	0.0	2.2	1.2
O=C(O)c1ccc(N/N=C/C2=C(N3CCOCC3)C(=C\c3ccccc3)/CC2)cc1	-21.4	-0.4	62.2*	-0.2
COc1cccc(CC(=O)Nc2ccc3ccccc3c2)c1	7.0	0.2	-0.9	-1.7
COc1ccc(-c2cc3ccc(O)cc3oc2=O)cc1	69.6*	1.6	-8.5	-9.8
O=C1NC(c2ccncc2)Nc2ccccc21 (configuration not stated)	8.2	-0.4	4.7	0.7
OC1CCC(Nc2nccn3c(-c4ccsc4)cnc23)CC1 (configuration not stated)	-8.7	2.1*	13.3	-1.5
COc1cccc(C2(CC(=O)N3CCOCC3)CC(=O)N(CCN(C)C)C2=O)c1 (configuration not stated)	9.0	2.0*	6.1	-1.1
COc1ccc2cc(S(=O)(=O)NCc3ccccc3)ccc2c1	-0.1	0.0	7.4	0.4
CCOc1ccc(Nc2ccc3ccccc3n2)cc1	41.1*	-0.1	-11.7	-4.4
